# Compound activity as filed in PubChem.
# Pf Dd2 inh: blocks in vitro growth of P. falciparum Dd2. P. falciparum Dd2 growth, SYBR Green, 72 h. Potency, µM (highest dose often 28.9 µM), for the others: at the top dose activity, negative = inhibition, usual class: inhibitors. 120,000 compounds, 4.3% hits. AID 1347417; active means well fitted inhibition curve with a large enough effect;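 further: plate controls were DMSO vehicle for no effect and reference drug for full effect; nearly all actives have a fitted effect of over 65% in size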
#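 Infected erythrocytes (Dd2, 0.3% parasitemia, 2.5% hematocrit final) are added to compound in RPMI-1640/Albumax II medium, grown 72 h at 37C in low oxygen, then lysed with saponin/Triton-X containing SYBR Green and read by fluorescence.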
# * marks the source's active call; other numbers are inactive results; i = inactive; [ ] = another dose, or the depositor's remark. The entries come from a sample that favours hits as a whole. Potency means the concentration at half of the fitted maximal effect.
SMILES,Pf Dd2 inh
Cc1sc2c(c1C)c(=O)n(CCc1ccccc1)c(=O)n2Cc1ccccc1Cl,53.9%
COc1ccc(-n2nc(C(=O)NCCCOC(C)C)c3c4ccccc4n(C)c3c2=O)cc1,-13.0%
COc1ccc(-c2cnc([C@@H]3COCCN3Cc3ccccc3)[nH]2)cc1,10µM*
O=C(Cc1cccc(Cl)c1)N1CCC(Oc2ncccc2C(=O)N2CCCCC2)C1 (stereo not given),7.94µM*
CCn1c(=O)n(CC)c2cc(N3CCCCC3)c(NC(=O)Nc3cc(C)cc(C)c3)cc21,10µM*
O=C(Nc1ccccc1)N1CCN(c2ccc(Cl)nn2)C(=O)C1,-5.9%
COCCN1C(=O)c2ccccc2C(C(=O)N2CCSCC2)C12CCCC2 (stereo not given),2.5%
O=C(c1cnccn1)N1CCc2c(n(Cc3ccccc3)n(-c3ccccc3)c2=O)C1,-16.3%[44.1 µM]
Cc1ccc2nc(-c3ccc(C)s3)c(Nc3ccc4c(c3)OCCO4)n2c1,14.5%
CCCC(=O)N1CCC(N2CC3CC(C2)[C@H]2CCCC(=O)N2C3)CC1 (stereo not given in full),-11.1%
Cc1nccn1CCNC(=O)CCC[C@H]1NC[C@@H]2C[C@H]1CN(Cc1ccccc1)C2,3.55µM*
CCN(Cc1ccccc1)S(=O)(=O)c1cc(Br)cc2c1N(C(=O)C1CC1)CC2,7.94µM*
CCN1CCN(C(=O)Cn2c(-c3cccs3)cc3ccccc32)CC1,-20.8%
Cc1ccc(Cn2c3ccccc3c3cnn(CC(=O)Nc4cc(Cl)ccc4C)c(=O)c32)cc1,11.6%
O=C(COc1ccccc1)Nc1sc2c(c1C(=O)Nc1ccccc1Cl)CCCCC2,97.1%
Cc1c(F)cccc1NC(=O)Nc1cccc(-c2nnc3n2CCCC3)c1,i
COc1cccc(Nc2cc3c(cn2)NCCN(Cc2ccccc2)C3)c1,i
CCOc1cc(=O)n2c(c1C(=O)Nc1ccc(CC)cc1)CCCC2,-3.8%
OC[C@@H]1O[C@H](CN(Cc2cccc(Cl)c2)Cc2cccc(Cl)c2)C(N2CCOCC2)[C@@H]1O (stereo not given in full),i
CN(Cc1ccc(-c2ccccc2)cc1)Cc1cccc(C(F)(F)F)c1,-5.5%
CCn1ncc(C(=O)N2CCC(C3CCN(S(C)(=O)=O)CC3)C2)c1C (stereo not given),-4.2%
CN(CCO)C[C@@H]1CN(C(=O)c2ccc3c(c2)CCC3)C[C@@H]1CO,-9.7%
Cc1ccc(-n2nc3c(N4CCC(C(=O)NC(C)c5ccccc5)CC4)nnc(C)c3c2C)cc1 (stereo not given),10µM*
O=C(NCC[C@@H]1C[C@@H]2C=C[C@H]1C2)c1cn(Cc2ccccc2Cl)nn1,-7.1%
CCCc1nc(C(=O)N2CCC3(CC2)C(=O)N(C)c2ccccc23)cs1,-30.3%
SMILES,Pf Dd2 inh
COc1cccc(N2C(=O)NC(=NC3CCCC3)C23CCCN(CC2CCCCC2)C3)c1 (stereo not given),10µM*
COC[C@@H]1CN(C(=O)COc2ccc(Cl)cc2)C[C@H]1C(N)=O,-1.0%
O=C(Nc1ccc2c(c1)CN(Cc1ccc3c(c1)OCO3)C(=O)CO2)c1ccc(F)cc1,i
CNC(=O)[C@@H]1C[C@H](Oc2ccccc2)CN1C(=O)C1(C)CCCCC1,i
COc1cc2c(cc1OC)C(C[C@H]1CN(C(=O)Nc3ccc(F)cc3)CC[C@H]1CC(=O)O)=NCC2,-21.6%
COc1ccc(-c2noc(-c3cccn3CC(=O)Nc3ccc(F)c(F)c3)n2)cc1F,2.82µM*
CC(C)C[C@@H](NC(=O)[C@@]1(O)C[C@@H](O)[C@H](O)[C@@H](NS(=O)(=O)c2cccc(C(F)(F)F)c2)C1)C(N)=O,i
O=C(N[C@@H]1CN(Cc2ccc(F)cc2Cl)C[C@H]1CO)C1CC1,-5.4%
COCCNS(=O)(=O)c1cccc2c1CN(C(=O)CCn1cncn1)CC2,-10.0%
CCN(CC)c1cc(CCC(=O)N2CCC(COC)CC2)ccn1,0.6%
O=C(Nc1ccccc1)N1CCCCC1c1nc(-c2cnccn2)n[nH]1 (stereo not given),-10.4%
COc1ccc2cc(CN3CCC(OC)CC3)c(-c3cccc(C)c3)nc2c1,10µM*
Cn1ccc2c(C(=O)NCc3cccnc3)nc(-c3cccnc3)cc21,25.7%[44.1 µM]
CN1CCN(C(=O)c2cnn(-c3cccc(F)c3)c2C2CCN(C(=O)OC(C)(C)C)CC2)CC1,21.5%
Cc1ccc(-c2cc3c(=O)n(CCNC(=O)c4ccccc4F)ccn3n2)cc1C,i
Cc1ccc(C(=O)N2CC(C(=O)NCCc3ccncc3)C3(CCOCC3)C2)cc1C (stereo not given),-6.6%
CC1CCC2(CC1)OCC(C(=O)NCc1ccccc1)N2C(=O)c1cccc(Cl)c1 (stereo not given),i
CCOc1ccc(C(=O)NCCSc2c(C)[nH]c3ccccc23)cc1OCC,-28.1%
O=C(Nc1ccc(F)cc1)C1CCN(c2cc(C(F)(F)F)ncn2)CC1,i
COC(=O)c1ccccc1NC(=O)Cn1ccn2nc(-c3ccc(F)cc3)c(CO)c2c1=O,-10.0%
COc1ccc(-c2noc(CC3CCN(C(=O)CCc4ccccc4)CC3)n2)cc1,11.2µM*
